# According to PubChem BioAssay (NCATS):
# Records with an inconclusive call do not appear. A call without a number means that no potency is given here. Activity calls are given as the source filed them. Unless noted, the call rests on the fitted dose curve; in most records, active means well fitted curve in the direction sought with a large enough effect; inconclusive means small, poorly fitted or top-dose-only effect, or another doubt; inactive means no such curve, though single readings can be large; an effect the other way counts as inactive or inconclusive.
# How the values were obtained:
# [1] = target: D(1A) dopamine receptor (Homo sapiens) (UniProt P21728); assay: HTS Assay for Allosteric Agonists of the Human D1 Dopamine Receptor: Primary Screen for Potentiators (AID 488982)
# Sequence of D(1A) dopamine receptor (Homo sapiens) (P21728 whole entry, looked up): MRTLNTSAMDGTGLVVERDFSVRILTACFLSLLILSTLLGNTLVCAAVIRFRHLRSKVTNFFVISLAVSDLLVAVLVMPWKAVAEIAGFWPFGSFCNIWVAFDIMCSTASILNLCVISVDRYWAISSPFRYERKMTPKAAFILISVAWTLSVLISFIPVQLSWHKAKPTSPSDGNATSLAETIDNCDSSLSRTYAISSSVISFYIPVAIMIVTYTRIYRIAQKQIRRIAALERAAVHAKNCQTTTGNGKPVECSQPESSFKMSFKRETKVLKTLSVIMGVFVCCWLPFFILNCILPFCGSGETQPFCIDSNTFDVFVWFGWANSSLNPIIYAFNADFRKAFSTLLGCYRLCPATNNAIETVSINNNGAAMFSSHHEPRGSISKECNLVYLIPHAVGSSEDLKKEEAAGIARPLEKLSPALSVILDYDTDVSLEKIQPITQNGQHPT
# Procedure, shortened: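 Tetracycline-induced HEK293 T-REx cells force-coupled to calcium signalling were incubated overnight at 30 C and dye-loaded at room temperature. Calcium flux over 180 s after compound addition flagged agonists; a further 180 s read after EC20 dopamine flagged potentiators.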
# [2] = target: D(1A) dopamine receptor (Homo sapiens) (UniProt P21728); assay: HTS Assay for Allosteric Agonists of the Human D1 Dopamine Receptor: Primary Screen for Antagonists (AID 488983);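 further: calcium flux response to an EC80 dopamine challenge measured with no-wash dye; nearly all actives have a fitted effect of over 65% in size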; further: potency means the concentration at half of the fitted maximal effect
# Procedure, shortened: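 Kinetic fluorescence at 1 cycle/sec tracked intracellular calcium in force-coupled, tetracycline-inducible HEK293 T-REx D1 cells. Loss of response to an EC80 dopamine dose, given 180 s after compound, marked antagonists.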
# [3] = Validation screen for small molecules that induce genotoxicity in human embryonic kidney (HEK293T) cells expressing luciferase-tagged ELG1 (AID 493106); further: potency means the concentration at half of the fitted maximal effect
# Procedure, shortened: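 Cells were dispensed at 2,000 per well, then 23 nL compound or DMSO was pinned in. After 16 hr at 37 °C and 5% CO2, ONE-Glo reagent was added. Luciferase activity was measured following 30 min at room temperature.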
# [4] = target: ATPase family AAA domain-containing protein 5 (Homo sapiens) (UniProt Q96QE3); assay: Validation screen for small molecules that inhibit ELG1-dependent DNA repair in human embryonic kidney (HEK293T) cells expressing luciferase-tagged ELG1 (AID 493107); further: nearly all actives have a fitted effect of over 70% in size; further: potency means the concentration at half of the fitted maximal effect
# Sequence of ATPase family AAA domain-containing protein 5 (Homo sapiens) (Q96QE3 whole entry, looked up, the tested form may be a part): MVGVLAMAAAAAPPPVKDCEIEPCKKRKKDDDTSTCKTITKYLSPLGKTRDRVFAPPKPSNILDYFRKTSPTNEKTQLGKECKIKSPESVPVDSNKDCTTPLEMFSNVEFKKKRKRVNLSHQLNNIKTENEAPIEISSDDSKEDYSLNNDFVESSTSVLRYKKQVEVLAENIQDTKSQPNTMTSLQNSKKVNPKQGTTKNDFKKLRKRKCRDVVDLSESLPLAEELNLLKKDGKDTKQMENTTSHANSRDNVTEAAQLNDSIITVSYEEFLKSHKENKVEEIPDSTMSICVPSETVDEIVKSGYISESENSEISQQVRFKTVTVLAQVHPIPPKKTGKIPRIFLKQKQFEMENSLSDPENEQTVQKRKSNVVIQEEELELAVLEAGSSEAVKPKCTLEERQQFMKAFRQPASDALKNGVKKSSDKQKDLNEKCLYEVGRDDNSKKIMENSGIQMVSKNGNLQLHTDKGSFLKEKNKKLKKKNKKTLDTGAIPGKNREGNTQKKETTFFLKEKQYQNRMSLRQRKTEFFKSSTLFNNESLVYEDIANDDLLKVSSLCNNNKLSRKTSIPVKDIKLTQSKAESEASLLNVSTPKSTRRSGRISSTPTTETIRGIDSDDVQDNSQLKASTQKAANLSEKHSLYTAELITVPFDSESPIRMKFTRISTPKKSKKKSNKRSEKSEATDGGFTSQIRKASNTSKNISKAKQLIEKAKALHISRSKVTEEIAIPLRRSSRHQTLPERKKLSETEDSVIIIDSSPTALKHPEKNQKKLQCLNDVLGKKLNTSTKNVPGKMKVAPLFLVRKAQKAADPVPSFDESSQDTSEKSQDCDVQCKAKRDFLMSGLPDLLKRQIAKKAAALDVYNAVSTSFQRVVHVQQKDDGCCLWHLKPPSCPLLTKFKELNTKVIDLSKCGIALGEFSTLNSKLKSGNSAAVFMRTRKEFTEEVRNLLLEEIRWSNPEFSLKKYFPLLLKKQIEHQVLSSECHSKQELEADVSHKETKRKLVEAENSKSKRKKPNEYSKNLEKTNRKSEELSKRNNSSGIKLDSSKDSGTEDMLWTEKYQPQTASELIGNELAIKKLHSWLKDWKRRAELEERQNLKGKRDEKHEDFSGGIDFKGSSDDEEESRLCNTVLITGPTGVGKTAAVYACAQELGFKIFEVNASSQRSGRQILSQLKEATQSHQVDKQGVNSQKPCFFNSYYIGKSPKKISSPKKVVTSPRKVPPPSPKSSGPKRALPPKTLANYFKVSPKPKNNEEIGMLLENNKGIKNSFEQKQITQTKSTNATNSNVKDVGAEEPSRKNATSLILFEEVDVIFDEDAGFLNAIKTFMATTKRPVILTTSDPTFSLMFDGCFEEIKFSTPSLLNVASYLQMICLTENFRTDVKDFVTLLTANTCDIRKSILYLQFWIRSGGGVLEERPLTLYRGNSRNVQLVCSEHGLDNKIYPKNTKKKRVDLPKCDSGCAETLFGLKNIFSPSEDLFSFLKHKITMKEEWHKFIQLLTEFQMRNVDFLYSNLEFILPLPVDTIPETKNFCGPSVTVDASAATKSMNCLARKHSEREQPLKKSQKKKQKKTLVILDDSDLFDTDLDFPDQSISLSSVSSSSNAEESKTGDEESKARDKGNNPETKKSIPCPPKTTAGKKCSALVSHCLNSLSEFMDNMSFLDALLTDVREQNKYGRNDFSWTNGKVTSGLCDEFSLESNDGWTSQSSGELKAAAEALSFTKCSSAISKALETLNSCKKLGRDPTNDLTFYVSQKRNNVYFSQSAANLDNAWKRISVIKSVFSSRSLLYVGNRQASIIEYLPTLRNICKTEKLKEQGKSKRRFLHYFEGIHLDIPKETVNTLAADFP
# Procedure, shortened: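 Cells are dispensed in 1536-well format, then 5-fluorouridine and compound are pinned in. After a 16 hr incubation at 37 °C and 5% CO2, ONE-Glo is added and luciferase measured on a CCD imager.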
# [5] = target: Thyrotropin-releasing hormone receptor (Homo sapiens) (UniProt P34981); assay: qHTS for Small Molecule Agonists and Allosteric Enhancers of Human TRH Receptor: Validation Screen for Agonists (AID 493127;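 active means calcium activation more than 3 SD above the typical response in the agonist read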;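 further: intracellular calcium rise by fluo-8 fluorescence before TRH EC20 addition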); details: TRH receptor agonist cell assay; at 2 µM; stronger effect = higher value
# Sequence of Thyrotropin-releasing hormone receptor (Homo sapiens) (P34981 whole entry, looked up): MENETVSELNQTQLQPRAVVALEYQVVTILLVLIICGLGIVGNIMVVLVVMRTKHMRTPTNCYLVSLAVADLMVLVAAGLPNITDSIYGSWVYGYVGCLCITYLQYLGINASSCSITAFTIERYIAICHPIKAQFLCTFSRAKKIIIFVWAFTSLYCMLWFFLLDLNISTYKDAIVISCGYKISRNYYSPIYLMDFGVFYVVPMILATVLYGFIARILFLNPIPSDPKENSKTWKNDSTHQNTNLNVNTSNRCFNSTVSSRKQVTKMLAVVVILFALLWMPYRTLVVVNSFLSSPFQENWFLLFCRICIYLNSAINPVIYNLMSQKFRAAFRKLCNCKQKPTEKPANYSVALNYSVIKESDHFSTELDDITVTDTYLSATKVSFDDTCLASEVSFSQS
# Procedure, shortened: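 Compounds are added by online pintool to dye-loaded TRHR cells while fluorescence is recorded every second. A rise in calcium signal during the agonist read marks activation; a later 10 nM TRH addition (EC20) serves the separate enhancer mode.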
# [6] = qHTS for Inhibitors of Cell Surface uPA Generation: Validation Assay (AID 493164);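 further: RAW 264.7 macrophage cells exposed to compound for 18 h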
# Procedure, shortened: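 ATP-Lite luminescence read-out: ATP remains high when uPA activity-dependent LF translocation into the cytoplasm is blocked. RAW 264.7 cells, 18 h compound exposure at 37 C; 7-point titration, 2.45 nM to 38.3 uM final.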
# [7] = target: Galactokinase (Homo sapiens) (UniProt P51570); assay: qHTS Validation Assay for Inhibitors of Human Galactokinase (GALK) (AID 493189)
# Sequence of Galactokinase (Homo sapiens) (P51570 whole entry, looked up): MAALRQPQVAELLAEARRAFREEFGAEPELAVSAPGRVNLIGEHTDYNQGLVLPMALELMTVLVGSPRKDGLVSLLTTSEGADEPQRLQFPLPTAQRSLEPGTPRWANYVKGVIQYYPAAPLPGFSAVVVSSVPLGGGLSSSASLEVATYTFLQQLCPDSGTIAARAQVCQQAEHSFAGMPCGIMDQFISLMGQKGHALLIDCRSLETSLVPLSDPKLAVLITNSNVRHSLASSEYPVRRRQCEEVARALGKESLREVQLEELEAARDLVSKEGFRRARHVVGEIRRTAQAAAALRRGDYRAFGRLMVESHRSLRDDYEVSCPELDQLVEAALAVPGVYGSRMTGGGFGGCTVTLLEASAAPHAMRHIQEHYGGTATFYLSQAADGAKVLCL
# Procedure, shortened: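 GALK (5 nM) with 35 uM ATP and 100 uM galactose in HEPES pH 8.0 with MgCl2, NaCl, DTT and BSA. Reaction ran 1 h at room temperature. Residual ATP read by Kinase-Glo Plus luminescence.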
# [8] = target: ATP-dependent 6-phosphofructokinase (Trypanosoma brucei brucei) (UniProt O15648); assay: qHTS Assay to Find Inhibitors of T. brucei phosphofructokinase: hit validation (AID 492961);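 further: luminescence reports ADP formed as PFK phosphorylates fructose-6-phosphate with ATP; series mostly up to about 51 µM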
# Sequence of ATP-dependent 6-phosphofructokinase (Trypanosoma brucei brucei) (O15648 whole entry, looked up): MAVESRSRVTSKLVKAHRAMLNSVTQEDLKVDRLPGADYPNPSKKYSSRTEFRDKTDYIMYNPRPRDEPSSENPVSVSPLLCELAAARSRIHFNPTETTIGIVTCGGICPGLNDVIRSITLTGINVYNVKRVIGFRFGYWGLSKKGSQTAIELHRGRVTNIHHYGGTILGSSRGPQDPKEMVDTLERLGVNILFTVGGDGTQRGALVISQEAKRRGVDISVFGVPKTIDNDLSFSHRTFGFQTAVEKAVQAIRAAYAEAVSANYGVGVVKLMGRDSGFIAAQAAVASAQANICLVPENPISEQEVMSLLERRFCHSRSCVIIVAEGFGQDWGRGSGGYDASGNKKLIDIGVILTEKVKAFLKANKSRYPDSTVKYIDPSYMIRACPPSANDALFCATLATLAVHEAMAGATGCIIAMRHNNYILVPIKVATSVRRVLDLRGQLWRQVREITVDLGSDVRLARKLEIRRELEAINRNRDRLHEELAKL
# Procedure, shortened: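 PFK 1.25 nM, F6P 0.5 mM, ATP 0.1 mM, MgCl2 5 mM, 0.1 M TEA pH 8.0, Tween20 0.01%, BSA 0.1%; 45 min RT. ADP-Glo two-step detection, luminescence. qHTS titration; curve fitting with curve-class categorization.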
# [9] = Nrf2 qHTS screen for inhibitors: Validation (AID 493153; active means well fitted inhibition curve with a large enough effect in the main read-out, with a control signal flat, not every such curve was filed as active); details: Potency: luciferase luminescence; viability change: measured here: cytotoxicity max response
# Procedure, shortened: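 A549 ARE_Fluc, 5% FBS OPTI-MEM; cpd titration, 18-24 h, 37°C/5% CO2. Read 1: CellTiter-Fluor (Ex 405/Em 525), cytotox. Read 2: luciferase lum, Nrf2 activity.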
Structure (SMILES),Potency [1],Potency [2],Potency [3],Potency [4],activation [5],outcome [6],Potency [7],outcome [8],Potency [9],viability change [9] [%]
CCCCCC(O)c1cccc(OCc2ccc3ccccc3n2)c1 (stereo unspecified),inactive,inactive,inactive,inactive,-5.62% (inactive),inactive,inactive,,,
CCCCCCCCCCCCCCCCCCNC(=O)OCC(COP(=O)([O-])OCC[n+]1ccsc1)OC (stereo unspecified),inactive,inactive,inactive,inactive,0.875% (inactive),inactive,inactive,,,
N=c1ccn2c(n1)O[C@H]1[C@H](O)[C@@H](CO)O[C@H]12,inactive,inactive,inactive,inactive,,inactive,,inactive,,
CCCCN1CCC(n2c(=O)[nH]c3ccccc32)CC1,inactive,inactive,inactive,inactive,1% (inactive),inactive,inactive,,inactive,-4.5
CN1[C@@H](CC(=O)c2ccccc2)CCC[C@H]1C[C@H](O)c1ccccc1,inactive,inactive,inactive,inactive,,inactive,inactive,inactive,inactive,-11
COC1=C(OC)C(=O)c2ccccc2C1=O,inactive,inactive,inactive,inactive,0.688% (inactive),inactive,inactive,,,
CC(=O)/C=C1\C(=O)N(C)c2ccccc21,inactive,10 µM (active),inactive,inactive,,inactive,,,inactive,-4.33
Cc1ccc(C(=O)O[C@H](C(=O)O)[C@@H](OC(=O)c2ccc(C)cc2)C(=O)O)cc1 (tested in a mixture with another compound),inactive,inactive,inactive,inactive,1.25% (inactive),inactive,inactive,,inactive,-3.95
CO/N=C(\C(=O)N[C@@H]1C(=O)N2C(C(=O)O)=C(COC(C)=O)CS[C@H]12)c1csc(N)n1,inactive,inactive,inactive,inactive,,inactive,,,inactive,-5.9
Cc1ccccc1CNc1ncnc2c1ncn2C1OC(CO)C(O)C1O (stereo unspecified),inactive,inactive,,13 µM (active),1.31% (inactive),inactive,inactive,inactive,,
O=P(O)(O)C(Cl)(Cl)P(=O)(O)O,inactive,inactive,inactive,inactive,,inactive,,,inactive,4.97
NCC1OC(O[C@H]2[C@H](O)[C@@H](OC3C(O)C(N)CC(N)C3OC3OC(CO)C(O)C(O)C3N)O[C@@H]2CO)C(N)C(O)C1O (stereo partly specified),inactive,inactive,inactive,inactive,,inactive,,,inactive,1.58
CC1CN(S(=O)(=O)c2cccc3cnccc23)CCN1 (stereo unspecified),inactive,inactive,inactive,20.6 µM (active),1.06% (inactive),inactive,inactive,,,
CC1OC1P(=O)(O)O (stereo unspecified),inactive,inactive,inactive,,,inactive,,inactive,inactive,11.8
COC(=O)c1c(C)[nH]c(C)c1C(=O)c1ccccc1Cc1ccccc1,inactive,inactive,inactive,inactive,,inactive,inactive,,inactive,-8.95
Oc1ccccc1O,inactive,inactive,inactive,inactive,0.375% (inactive),inactive,inactive,,,
CN(C)CCCO[C@@H]1[C@H]2OC(C)(C)O[C@H]2O[C@@H]1[C@H](O)CO,inactive,inactive,inactive,inactive,,inactive,,,,
OC[C@H]1O[C@@H](n2cnc3c(Nc4ccccc4)ncnc32)[C@H](O)[C@@H]1O,inactive,inactive,9.2 µM (active),inactive,,inactive,,,,
CN1CCc2ccccc2Cc2[nH]c3ccccc3c2CC1,inactive,0.355 µM (active),inactive,,0.5% (inactive),inactive,inactive,,inactive,-10.2
COc1cc2nc(N3CCN(C(=O)OCc4ccccc4)C(C(=O)NC(C)(C)C)C3)nc(N)c2cc1OC (stereo unspecified),inactive,inactive,inactive,,-3.06% (inactive),inactive,inactive,,inactive,-20.4
Nc1ncnc2c1c(I)cn2[C@@H]1C[C@H](N)[C@@H](O)[C@H]1O,inactive,inactive,inactive,5.17 µM (active),,inactive,,,,
C[N+](C)(C)CCOP(=O)(O)OP(=O)([O-])OC[C@H]1O[C@@H](n2ccc(N)nc2=O)[C@H](O)[C@@H]1O,inactive,inactive,inactive,inactive,,inactive,,,,
COc1ccc(/C=C/C(=O)Nc2ccccc2C(=O)O)cc1OC,inactive,inactive,1.64 µM (active),,-5.44% (inactive),inactive,inactive,,,
Ic1ccc(N2CCN(Cc3c[nH]c4ncccc34)CC2)cc1,inactive,inactive,inactive,,3.5% (inactive),inactive,inactive,,,
CCN(CC)c1ncnc2c1ncn2[C@@H]1O[C@H](COP(=O)(O)OP(=O)(O)C(Br)(Br)P(=O)(O)O)[C@@H](O)[C@H]1O,inactive,inactive,inactive,inactive,,inactive,,,,
